# The whole screen tested about 150,000 compounds, of which about 6,500 (4.3%) were called active. Roughly 12% stayed inconclusive and do not appear here. For the sample, actives were picked, then their nearest neighbours and some compounds at random. Values without a mark were called inactive. The call rests on the fitted dose curve; in most records, active means well fitted inhibition curve with a large enough effect (not every such curve was filed as active); inconclusive means small, poorly fitted or top-dose-only effect, or another doubt; inactive means no such curve, though single readings can be large or run the other way.
# Biological target: 15-hydroxyprostaglandin dehydrogenase [NAD(+)] (Homo sapiens) (UniProt P15428)
# Experiment: qHTS Assay for Inhibitors of HPGD (15-Hydroxyprostaglandin Dehydrogenase)
# Conditions: purified HPGD, NADH fluorescence kinetic, PGE2 substrate; activity change, negative = inhibition: active compounds read low
# How it was run: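 20 nM HPGD preincubated 15 min at room temperature with compound in 50 mM Tris-HCl pH 8, 0.01% Tween 20. Started with 1 mM NAD+ and 30 uM prostaglandin E2; NADH fluorescence (360/450 nm) read 5 times over 30-s intervals, last minus first.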
# On the % scale 0 is the no-effect control and ±100 the full control effect; potency means the concentration at half of the fitted maximal effect.
# Sequence of 15-hydroxyprostaglandin dehydrogenase [NAD(+)] (Homo sapiens) (P15428 whole entry, looked up): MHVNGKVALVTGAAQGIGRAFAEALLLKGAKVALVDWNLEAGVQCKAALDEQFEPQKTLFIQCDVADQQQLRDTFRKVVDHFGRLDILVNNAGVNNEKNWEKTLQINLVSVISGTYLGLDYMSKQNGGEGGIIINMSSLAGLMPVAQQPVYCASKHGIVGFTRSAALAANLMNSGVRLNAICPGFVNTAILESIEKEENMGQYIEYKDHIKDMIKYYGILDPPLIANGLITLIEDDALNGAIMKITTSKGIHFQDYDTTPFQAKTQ
SMILES,"activity change, negative = inhibition [%]",Potency
Cc1ccc(NC(=O)NC(=O)N(C2CCCCC2)S(=O)(=O)c2ccccc2)cc1,-16,
COc1ccc(C)cc1NC(=O)C(Sc1ccccc1)c1ccccc1 (stereo not drawn),-3.19,
CCC(C)(C(=O)Nc1ccccc1C)N(C(=O)CNC(C)=O)c1ccc(C)cc1 (stereo not drawn),1.96,
Cc1cccc(Cn2c(SCCO)nc3c2c(=O)n(C)c(=O)n3C)c1,-7.66,
COCCn1c(=NC(=O)c2ccccc2[N+](=O)[O-])sc2cc(S(C)(=O)=O)ccc21,-11.2,
S=C1Nc2cc(Cl)ccc2Sc2ccccc21,-14,
Cc1ccc(C(C)NC(=O)Cn2nc(C)c([N+](=O)[O-])c2C)cc1 (stereo not drawn),-5.59,
O=c1c(O)c(Br)ccc2c(Br)c(O)c(O)c(O)c12,,15.8 µM (active)
O=S(=O)(Nc1ccc(Oc2ncccn2)c(Cl)c1)c1ccc(F)cc1,,35.5 µM (active)
COc1cccc(NC(=S)NCc2ccccn2)c1,-28.2,
Cn1cc(/C=C/c2nc3ccccc3c(=O)n2-c2cccc([N+](=O)[O-])c2)c2ccccc21,-11.6,
Cc1ccc(-c2cc(=O)c3ccc(Cl)cc3[nH]2)cc1,-2.76,
CN(C)S(=O)(=O)c1cccc(C(=O)Nc2cccnc2)c1,-13.1,
NS(=O)(=O)c1ccc(N=Cc2ccc(Br)s2)cc1,-0.454,
CCCCN1C(=O)c2ccc(C(=O)Nc3ccc(S(=O)(=O)N(C)C)cc3)cc2C1=O,-11.6,
Clc1ccc(CSc2nnc(/C=C/c3ccccc3)o2)c(Cl)c1,-24.9,
CCOC(=O)c1[nH]c2c(c1-c1ccccc1)C(=O)CC(c1ccc(Cl)cc1)C2 (stereo not drawn),-2.93,
S=c1[nH]nc(-c2ccccc2)n1/N=C/c1c[nH]c2ccccc12,,2 µM (active)
Cc1ccc(S(=O)(=O)N(C)C)cc1NC(=O)/C=C/c1cccs1,-12.9,
CC(C)(C)c1ccc(C(=O)NCCC(=O)NCc2ccco2)cc1,-15.3,
CS(=O)(=O)Nc1cccc(C2=NN(S(=O)(=O)c3ccccc3)C(c3cccs3)C2)c1 (stereo not drawn),-7.08,
Nc1nc(SCC(=O)NN(c2ccccc2)c2ccccc2)n[nH]1,-3.02,
O=C(c1cccs1)N1CCN(C(=O)N2CCOCC2)CC1,2.42,
CN(C)/C=C/C(=O)c1ccccc1F,-27.4,
CC(C)CNC(=O)COC(=O)/C=C/c1ccco1,-11.3,
Cc1ccc(F)cc1NC(=O)c1ccc2c(c1)OCO2,,20 µM (active)

SMILES,"activity change, negative = inhibition [%]",Potency
Cc1cccc(C(=O)NC(=S)N2CCN(c3ccc([N+](=O)[O-])cc3)CC2)c1,-19.1,
COc1ccc(CNC(=O)CCn2cccc2)cc1,-21.6,
CC(=O)NNC1=Nc2ccccc2N(C)C(C)C1 (stereo not drawn),0.367,
Cc1ccc(C(=O)N2CCN(C(=O)N3CCOCC3)CC2)cc1,3.86,
Cc1nnnn1/C(=C\c1ccccc1)C(=O)OCC(=O)N1CC2(C)CC1CC(C)(C)C2 (stereo not drawn),-7.09,
NC(=O)c1c(NC(=O)CSc2nnc(-c3ccco3)n2N)sc2c1CCCC2,,14.1 µM (active)
COc1cccc(NC(=S)NCc2ccco2)c1,,11.2 µM (active)
Nc1nnc(SCC(=O)Nc2ccc3nc(SCC(=O)Nc4ccccc4)sc3c2)s1,,4.47 µM (active)
Cc1c(Cl)c([N+](=O)[O-])nn1CCCC(=O)NC(C)c1ccccc1 (stereo not drawn),-2.71,
COc1cc(OC)cc(C(=O)NCCSCc2ccco2)c1,,20 µM (active)
CCOC(=O)C1=C(c2ccc(OC)cc2)C(=O)c2ccccc2C1=O,-6.53,
COc1ccc(N(C(=O)c2cccnc2)S(=O)(=O)c2ccc3c(c2)n(C)c(=O)n3C)cc1,-4.39,
COC(=O)C(NC(=O)c1ccc(OC)cc1)(Nc1ncc(S(=O)(=O)c2ccc([N+](=O)[O-])cc2)s1)C(F)(F)F (stereo not drawn),,15.8 µM (active)
Cc1[nH]c2ccccc2c1/C=N\NC(=O)Cn1nnc(-c2ccccc2)n1,-7.96,
O=[N+]([O-])c1ccccc1/C=N/n1c(COc2ccccc2)n[nH]c1=S,,7.08 µM (active)
CCCNC(=O)c1ccccc1NC(=O)CSCc1ccc(OC)cc1,-5.31,
CCOC(=O)c1nc(-c2ccc3c(c2)OCO3)[nH]c1C,-11.1,
COc1ccc(-n2nnc3c(=O)n(CC(=O)N4CCC(Cc5ccccc5)CC4)cnc32)cc1,-23.8,
COc1cccc(/C=N/NC(=O)c2[nH]nc3c2CCc2ccccc2-3)c1O,,35.5 µM (active)
Cc1ccc(S(=O)(=O)C2C(=O)NC3(C)CC2c2ccccc2O3)cc1 (stereo not drawn),-19.6,
Cc1ccc(/C=N/NC(=O)c2sccc2OCc2ccc(F)cc2)cc1,,31.6 µM (active)
CN(CC(=O)NC1CCCCC1)S(=O)(=O)c1ccc(Br)s1,-1.92,
CCN(CC)c1ccc(/C=N/Nc2nc(C)cc(C)n2)c(O)c1,,20 µM (active)
Oc1ccccc1/C=N/n1c(-c2cccs2)n[nH]c1=S,,2.51 µM (active)
Cc1ccccc1Cn1nc(C)c(NC(=O)C(F)(F)F)c1C,0.212,
O=C(CNC(c1ccccc1)c1ccccc1)Nc1ccc(F)cc1,-9.88,

SMILES,"activity change, negative = inhibition [%]",Potency
O=C(N/N=C/c1c(Cl)[nH]c2ccccc12)c1sc2ccccc2c1Cl,-16.9,
CC1=C(C)CC2C(=O)N(c3cccc4ccccc34)C(=O)C2C1 (stereo not drawn),,25.1 µM (active)
COC(=O)c1ccc(C(=O)OC)c(NC(=S)N2CCN(c3ccc(F)cc3)CC2)c1,-14.5,
O=C(COc1ccc(/C=N/NC(=O)c2ccc(O)cc2)cc1)Nc1ccc([N+](=O)[O-])cc1,-5.7,
O=C(N/N=C\c1ccc(Br)cc1)c1ccc(Cn2cccn2)o1,-5.99,
CNC(=O)n1ccc(C(=O)N2CCCCC2)n1,-21.9,
CCOC(=O)CC(NC(=O)C1c2ccccc2Oc2ccccc21)c1ccc(C)cc1 (stereo not drawn),6.16,
CCOc1ccc(/C=N/NC(N)=S)cc1,-6.57,
Cc1cc(NS(=O)(=O)c2ccccc2)no1,-11.9,
O=C(NCc1ccco1)c1cc2sccc2n1Cc1ccc(F)cc1,,17.8 µM (active)
Cc1cccc(NC(=O)CSc2nnc(NC(=O)CN3CCOCC3)s2)c1,-8.48,
CCN(CC)C(=O)c1sc(NC(=O)c2ccco2)c(C#N)c1C,-18.8,
N#C/C(=C/c1cccc([N+](=O)[O-])c1)c1nnc2n1CCCCC2,,20 µM (active)
COc1ccc(NC(=S)NC2CCS(=O)(=O)C2)cc1 (stereo not drawn),-7.38,
CC(Sc1nc2cc(Cl)ccc2s1)C(=O)Nc1ccc2c(c1)OCO2 (stereo not drawn),-22.7,
C/C=C/c1ccc(OCCOc2ccc(C=O)cc2OC)c(OC)c1,-16.6,
O=C(c1ccc2c(c1)OCO2)N1CCNc2ccccc2C1,,25.1 µM (active)
COC(=O)c1ccc(CSc2nc3cc(Cl)ccc3o2)cc1,-20.6,
CSCCC(Nc1ccc(S(=O)(=O)N2CCOCC2)cc1[N+](=O)[O-])C(=O)OCC(=O)N(C(C)C)C(C)C (stereo not drawn),-2.59,
O=c1[nH]nc(CSCc2ccccc2Cl)[nH]1,-4.38,
CCn1c(=N)n(CC(=O)c2cccc(OC)c2)c2ccccc21,,35.5 µM (active)
CCNC(=S)N(CCc1c(C)[nH]c2ccc(C)cc12)Cc1ccco1,-13.1,
CCOc1ccc(NC(=O)CCC(=O)n2nc(C)cc2C)cc1,-8.1,
COCCCNC(=O)COc1cc(C)c(Cl)c(C)c1,-21.9,
c1coc(-c2nc3nc4ccccc4n3nc2-c2ccco2)c1,-14.3,
C/C(=C\C(=O)c1ccc(Br)cc1)N1CCCCC1,-21.6,

SMILES,"activity change, negative = inhibition [%]",Potency
CCOc1ccc2nc(SC(CC)C(=O)Nc3cc(C)on3)sc2c1 (stereo not drawn),0.253,
C/C(CCC(=O)OC[C@H]1O[C@H](C#Cc2ccccc2)C=C[C@@H]1Oc1ccc(C)cc1)=N\OC[C@@H](O)[C@H]1O[C@@H]2OC(C)(C)O[C@@H]2[C@H]1O,-19.5,
O=C(CN1CCN(c2ccc(Cl)cc2)CC1)N1CCCC1,-1.51,
CCc1nnc(NC(=O)C2CC(=O)N(c3ccc4c(c3)OCCO4)C2)s1 (stereo not drawn),-28.3,
CSCc1ccc(C(=O)Nc2cc(C)cc(C)c2)cc1,-12.7,
Cc1ccc(NC(=O)CCC(=O)N/N=C/c2ccco2)c(C)c1,-2.23,
Clc1ccccc1-c1cc(COc2ccc3ccccc3c2)no1,-25.6,
Cc1ccc(C(=O)c2c(NC(=O)c3ccccc3)sc(C)c2C)cc1,,14.1 µM (active)
COc1ccc(NS(=O)(=O)c2ccc(NC(C)=O)cc2)cc1OC,-1.98,
COc1ccc(C(=O)O/N=C(\N)Cc2ccc(Cl)cc2Cl)cc1OC,-15.7,
COC(=O)c1ccc(COC(=O)c2c(C)nn(Cc3ccccc3Cl)c2Cl)o1,-23,
COc1ccc(-c2nc(CS(=O)CC(=O)N3CCc4ccccc4C3)c(C)o2)cc1 (stereo not drawn),-23.2,
O=[N+]([O-])c1cc(C(F)(F)F)ccc1NN=C1CCCC1,-7.57,
O=C(CSc1nnc2ccccn12)c1ccccc1,78.8,
CN(CC(=O)NCCc1ccccc1)S(=O)(=O)c1cnc[nH]1,-0.3,
CC(C)C1=CC2=CC[C@H]3[C@](C)(C(=O)O)CCC[C@]3(C)C2CC1 (stereo partly drawn),-6.95,
Cc1ccc(/C=N/NC(=O)CNC(=O)COc2ccccc2)o1,-5.29,
CCc1c(C)sc(NC(=O)c2cccs2)c1C(N)=O,,8.91 µM (active)
Cc1nc2ccccc2c(=O)n1CCCn1ccnc1,-6.43,
Cc1ccc(SCCC(=O)NC(C(C)C)C(C)C)cc1,,7.94 µM (active)
Cc1nc2ccccc2nc(C)c1=NOCc1ccc(Cl)cc1Cl,-8.26,
COc1ccc(Cl)cc1NC(=O)Cn1nc(-c2ccc(C)cc2)n(C)c1=S,-0.416,
COc1cc(OC)c(-n2c(C)cc(C=O)c2C)cc1Cl,,3.55 µM (active)
CCC(=O)Nc1c(C)n[nH]c1C,-8.91,
Cc1sc2nc(CC(N)=O)[nH]c(=O)c2c1-c1ccccc1,1.92,

# — PubChem BioAssay AID894 (National Center for Advancing Translational Sciences (NCATS), 2007)
